Inconclusive results are not listed. Activity calls are given as the source filed them. Calls come from the whole dose curve; as a rule, active = well fitted inhibition curve with a large enough effect; inconclusive = small, poorly fitted or top-dose-only effect; inactive = flat fitted curve, though single readings scatter.
% is set by controls: 0 for no effect and ±100 for the full control effect; potency is the fitted concentration of half-maximal effect.

The assay can be described thus: P-glycoprotein substrates identified in KB-8-5-11 adenocarcinoma cell line, qHTS therapeutic library screen (AID 1346987). Note: nearly all actives have a fitted effect of over 65% in size. The conditions noted are these: KB-8-5-11 (P-gp overexpressing) viability, CellTiter-Glo, 72 h; series mostly up to 44.5 µM; activity change, negative = cytotoxicity: at the top concentration. An outline of the steps:
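KB-8-5-11, a colchicine-selected P-gp-overexpressing KB-3-1 subline, was grown without colchicine for the assay. Cells were seeded at 500 cells/well, dosed in concentration-response and incubated 72 h at 37 degree C, 5% CO2. Viability was read by CellTiter-Glo luminescence.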
As to `C[C@@H]1O[C@@H](O[C@H]2[C@H](O[C@H]3[C@H](O[C@H]4CC[C@@]5(CO)C(CC[C@]6(C)C5CC=C5C7CC(C)(C)C[C@@H](O)[C@]7(C)CC[C@]56C)C4(C)C)O[C@H](C(=O)O)[C@@H](O)[C@@H]3O)OC[C@@H](O)[C@@H]2O)[C@H](O)[C@H](O)[C@H]1O` (stereo partly drawn), the outcome is “inactive [at 9.29 µM]”.

For `C[C@H]1[C@H](C)CC[C@]2(C(=O)O)CC[C@]3(C(=O)O)C(=CCC4[C@@]5(C)CC[C@H](O[C@@H]6O[C@H](C)[C@@H](O)[C@H](O)[C@H]6O)C(C)(C)C5CC[C@]43C)[C@H]12` (stereo partly drawn), the “activity change, negative = cytotoxicity” value was 6.32% [at 17.3 µM] (inactive).

Consider `CC12CC34C=CC(=O)C(C)(CCC(=O)O)C3C(CC1C4)O2` (stereo not drawn), for which the result was inactive.

With `C=C(C)[C@@H](C)[C@H]1O[C@]23C[C@]4(CO2)C(CCC2[C@@]5(C)CC[C@H](O[C@@H]6OC[C@H](O)[C@H](O[C@@H]7O[C@H](CO)[C@@H](O)[C@H](O)[C@H]7O)[C@H]6O[C@@H]6O[C@@H](CO)[C@H](O)[C@H]6O)C(C)(C)C5CC[C@]24C)C3[C@@](C)(O)[C@@H]1OC(C)=O` (stereo partly drawn), the activity change, negative = cytotoxicity was 4.3% [at 9.29 µM] (inactive).

As for `COc1cc(/C=C/c2cc(O)cc(O[C@@H]3O[C@H](CO)[C@@H](O)[C@H](O)[C@H]3O)c2)ccc1O`, the “activity change, negative = cytotoxicity” value is -4.45% [at 17.3 µM] (inactive).

Regarding `CC1=C2[C@@H]([C@H](C)CC[C@H]2/C=C(\C)C(=O)O)[C@H](O)C1`, the “activity change, negative = cytotoxicity” value is 9.08% (inactive).

In the case of `CC(=O)OC(C)OC(=O)C(C)c1ccc(-c2ccccc2)c(F)c1` (stereo not drawn), the Potency result is “inactive”.

Turning to `CON(C)C(=O)N1N=C(c2cc(F)ccc2F)S[C@@]1(CCCN)c1ccccc1`, the Potency was 164 nM (active).

The record behind these values is PubChem BioAssay (NCATS).
